The text below walks through data of PubChem BioAssay AID1347076 (National Center for Advancing Translational Sciences (NCATS), 2019).

SMILES strings stand for the structures. Out of some 400,000 compounds screened, about 13,000 (3.2%) were called active. Inconclusive results (about 18%) are left out. The sample holds actives, similar compounds and a random draw of the others, so the mix is not that of the screen. Unmarked numbers belong to inactive results. Calls come from the whole dose curve; as a rule, active = well fitted cell-killing curve with a large enough effect; inconclusive = small, poorly fitted or top-dose-only effect, or effect the other way; inactive = flat fitted curve, though single readings scatter.
% is set by controls: 0 for no effect and ±100 for the full control effect; potency is the fitted concentration of half-maximal effect.

The assay can be described thus: qHTS assay for MDR1-selective chemotherapeutics: Primary screen using the drug-selected MDR subline cells KB-V1. Note: nearly all actives have a fitted effect of over 60% in size. To be noted: KB-V1 MDR cells viability, CellTiter-Glo, 72 h; series mostly up to 46.1 µM; activity change, negative = cytotoxicity: at the top concentration. An outline of the steps:
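Drug-selected KB-V1 cells, grown in DMEM lacking phenol red with 10% FBS, receive compound titrations; after three days at 37 degrees C, surviving cell ATP is quantified by CellTiter-Glo luminescence and responses normalized and curve-fitted.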
On the technique in general: In qHTS, concentration-response curves come from the screen itself.
With `Cc1ccc(S(=O)(=O)N(C)C)cc1NC(=O)COC(=O)/C=C/c1cccs1`, the “activity change, negative = cytotoxicity” value is 14.3%.

In the case of `CC1CCc2c(sc3nc4n(c(=O)c23)CCS4)C1` (stereo not drawn), the “activity change, negative = cytotoxicity” value was -10.8%.

On to `Cc1cc(C(=O)OCC(=O)N2C(C)CCCC2C)c2ccccc2n1` (stereo not drawn), for which the “activity change, negative = cytotoxicity” value is -17.1%.

`CCc1nc2c(OCc3ccccc3)cccn2c1N(C)C(=O)c1ccco1`: the “activity change, negative = cytotoxicity” value is -2.97%.

On to `COc1ccc(NCc2nnc(SCc3ccccc3)n2-c2ccc(OC)cc2)cc1`, for which the Potency was 8.2 µM (active).

In the case of `O=C(CCCN1C(=O)C(c2ccccc2)Oc2cccnc21)Nc1ccccc1Br` (stereo not drawn), the “activity change, negative = cytotoxicity” value was -25.5%.

For `Cn1c(=O)c2c(nc(SCC(=O)Nc3ccc(F)cc3)n2Cc2ccccc2)n(C)c1=O`, the “activity change, negative = cytotoxicity” value is 12.7%.

Regarding `O=S1(=O)CC(N2CCN(Cc3ccccc3F)CC2)CN1Cc1cn(Cc2ccccc2)nn1` (stereo not drawn), the “activity change, negative = cytotoxicity” value was 3.29%.

As for `C=Cc1ccc(Cn2c(C(=O)O)c(CNC3CCCC3)c3ccc(C)cc32)cc1`, the “activity change, negative = cytotoxicity” value was 0%.

Take `O=C(NN=Cc1ccc2c(c1)CCC2)c1ccccc1O`: the “activity change, negative = cytotoxicity” value is -0.911%.

For `Cc1ccc(-c2noc(CSc3nnc(-c4ccncc4)n3-c3ccc(F)cc3)n2)cc1`, the Potency was 8.2 µM (active).

For `O=C(NCCc1ccccc1)C1CCN(S(=O)(=O)c2ccc(Br)s2)CC1`, the Potency is 2.06 µM (active).

On to `COc1ccc(S(=O)(=O)N2CCC(C(=O)N3CCOCC3)CC2)cc1OC`, for which the “activity change, negative = cytotoxicity” value was 3.64%.

Take `COc1ccccc1C(=O)NC(CCSC)C(=O)N1CCN(C(C)=O)CC1` (stereo not drawn): the “activity change, negative = cytotoxicity” value was 1.56%.

In the case of `CCN(CC)C(=O)CSc1nnc(-c2cccc(OC)c2)o1`, the Potency was 11.6 µM (active).

For `COCC(C)n1c(SCc2ccc(C(=O)OC)o2)nc2ccccc2c1=O` (stereo not drawn), the “activity change, negative = cytotoxicity” value was -7.31%.

In the case of `Cc1cccc(CNC(=O)c2cnc3sc(N4CCCCC4)nn3c2=O)c1`, the “activity change, negative = cytotoxicity” value is 0%.

Take `COC(=O)c1c(NC(=O)CSc2nncs2)sc2c1CCCCC2`: the Potency was 23.1 µM (active).

For `O=[N+]([O-])c1ccc(N2CCSCC2)cc1O`, the “activity change, negative = cytotoxicity” value is 0%.

With `COc1ccc(Sc2ccc(NC(=O)c3cccc(Cl)c3)cc2C#N)cc1`, the “activity change, negative = cytotoxicity” value is 2.24%.

For the compound `O=S(=O)(NCc1ccco1)c1cnc(Cl)c(Cl)c1`, the “activity change, negative = cytotoxicity” value is 27.2%.

Consider `COc1ccc(-c2nc3cnccn3c2NC2CCCCC2)cc1-c1cccc(Cl)c1`, for which the Potency is 14.6 µM (active).

Turning to `CCc1nnc(SCC(=O)Nc2cc(OC)ccc2OC)nc1CC`, the “activity change, negative = cytotoxicity” value is -12.3%.

As to `COc1cc(/C=N/NC(=O)c2ccoc2C)ccc1OCCN1CCCCC1`, the “activity change, negative = cytotoxicity” value was 22.5%.

Regarding `CN(C)C(=O)COC(=O)c1cccc(S(=O)(=O)N2CC3(C)CC2CC(C)(C)C3)c1` (stereo not drawn), the “activity change, negative = cytotoxicity” value is -7.77%.

In the case of `CCOc1ccc(NC(=O)c2cnn(-c3ccccc3)c2-n2cccc2)cc1`, the “activity change, negative = cytotoxicity” value was -13.3%.

In the case of `COc1ccc(Cn2cc(C(=O)c3ccc(C)cc3)c(=O)c3cc(OC)c(OC)cc32)cc1`, the “activity change, negative = cytotoxicity” value was 19.4%.

Take `COC(=O)[C@@]1(Cc2ccc(F)cc2)[C@H]2c3cc(C(=O)N4CCCC4)n(C[C@H](O)CO)c3C[C@H]2CN1C(=O)c1ccccc1`: the “activity change, negative = cytotoxicity” value was 24.6%.

`Cc1ccccc1OS(=O)(=O)c1cccc([N+](=O)[O-])c1`: the “activity change, negative = cytotoxicity” value was -5.34%.

As to `COc1ccc(C)cc1NC(=O)COCc1cc(-c2cccs2)on1`, the “activity change, negative = cytotoxicity” value is -7.37%.

Take `Cc1ccc(-c2noc(CSc3nnc(-c4cccs4)n3C)n2)cc1`: the Potency was 13 µM (active).

In the case of `COc1ccc2c(C)c(CCC(=O)NCc3ccc(OC)c(OC)c3)c(=O)oc2c1`, the “activity change, negative = cytotoxicity” value is -7.69%.

Consider `O=C1O/C(=C\c2ccc(O)cc2)C(O)=C1c1ccc(O)cc1`, for which the “activity change, negative = cytotoxicity” value was -8.38%.

On to `O=C(Cc1cccs1)N1CCCC(c2nc(-c3ccc(S(=O)(=O)N4CCCC4)cc3)no2)C1` (stereo not drawn), for which the Potency is 20.6 µM (active).

For `CN(C)c1nc(Nc2ccc(Cl)c(Cl)c2)nc(N(C)C)n1`, the “activity change, negative = cytotoxicity” value is -2.76%.

Turning to `CCNS(=O)(=O)c1ccc(CCC(=O)N2CCN(c3ccc(OC)cc3)CC2)cc1`, the “activity change, negative = cytotoxicity” value was -7.91%.

As to `Cc1nc(C(F)(F)F)ccc1C(=O)N1CCC1(C)C(=O)NS(=O)(=O)c1ccccc1` (stereo not drawn), the “activity change, negative = cytotoxicity” value is 2.14%.

Take `CC(C)Oc1cc(F)ccc1-c1cc(C(=O)Nc2ccc(F)cc2)[nH]n1`: the “activity change, negative = cytotoxicity” value is -24.1%.

Take `COc1ccc(NC(=O)CSc2nnnn2-c2cccc(OC)c2)cc1`: the “activity change, negative = cytotoxicity” value is 10.7%.

On to `O=c1oc(/C=C/c2ccccc2)nc2ccccc12`, for which the “activity change, negative = cytotoxicity” value was -11.6%.

For `Cc1ccccc1NC(=O)c1ccc(COc2ccc3c(C)cc(=O)oc3c2)cc1`, the “activity change, negative = cytotoxicity” value was -1.61%.

For the compound `CCOc1cc(N2CCOCC2)c(OCC)cc1NC(=O)COc1cccc(Cl)c1`, the “activity change, negative = cytotoxicity” value was -16.4%.

Consider `Cc1cccc(NC(=O)CSc2nc3c(oc4ccccc43)c(=O)n2-c2ccc(F)cc2)c1`, for which the “activity change, negative = cytotoxicity” value was 2.03%.

In the case of `CCOC(=O)Nc1ccc(NC(=O)OCC)cc1`, the “activity change, negative = cytotoxicity” value was 0.438%.

As for `C[C@H]1CN([C@@H](C)CO)C(=O)c2cc(-c3ccccc3F)cnc2O[C@H]1CN(C)C(=O)C1CCOCC1`, the “activity change, negative = cytotoxicity” value was 2.17%.

With `CC(=O)OC[C@@H]1CN(Cc2ccccc2)C[C@H](n2cnc3c(NCc4ccco4)ncnc32)O1`, the “activity change, negative = cytotoxicity” value is 1.69%.

Take `CC(=O)Nc1ccc(NC(=O)[C@@H](NC(=O)c2cccc(C)c2)C(C)C)cc1`: the “activity change, negative = cytotoxicity” value is -7.26%.

With `OC(c1cc(Cl)cc(Cl)c1)c1ncc(-c2ccccc2C(F)(F)F)[nH]1` (stereo not drawn), the “activity change, negative = cytotoxicity” value is 0%.

With `CCOc1ccc(CCN2C(=O)C(=O)N([C@@H](Cc3ccc(O)cc3)CN3CCC[C@H]3CN3C(=O)C(=O)NC[C@@H]3CC(C)C)C[C@@H]2Cc2ccccc2)cc1`, the “activity change, negative = cytotoxicity” value is -3.43%.

For `Cc1ccc(NC(=O)CC2C(=O)N(Cc3ccccc3)C(=S)N2NC(=O)c2cccc(F)c2)c(C)c1` (stereo not drawn), the Potency is 4.11 µM (active).

Take `N#CCSc1nc2ccc(N3CCOCC3)cc2c(=O)n1CCc1ccccc1`: the Potency is 3.26 µM (active).

Consider `CCOC(=O)CSC1=Nc2ccccc2C2=NC(CCC(=O)NCc3ccc(F)cc3)C(=O)N12` (stereo not drawn), for which the “activity change, negative = cytotoxicity” value is 8.51%.

For the compound `O=C(Nc1ccccn1)C1CCN(S(=O)(=O)c2ccccc2)CC1`, the Potency was 18.4 µM (active).

For the compound `CSc1ccc(CN2CCC2(C)C(=O)NCc2ccccc2Br)cc1` (stereo not drawn), the “activity change, negative = cytotoxicity” value is -11.6%.

Consider `CC[C@]1(O)CC2CN(CCc3c([nH]c4ccccc34)[C@@](C(=O)OC)(c3cc4c(cc3OC)N(C=O)[C@H]3[C@@](O)(C(=O)OC)[C@H](OC(C)=O)[C@]5(CC)C=CCN6CC[C@]43[C@@H]65)C2)C1` (stereo partly drawn), for which the Potency is 20.6 µM (active).

As for `COC(=O)c1c(C)[nH]c(C(=O)NCCc2ccc(S(N)(=O)=O)cc2)c1C`, the “activity change, negative = cytotoxicity” value was 4.06%.

Regarding `CC(=O)c1ccc(NC(=O)c2cc(-c3cccs3)on2)cc1`, the “activity change, negative = cytotoxicity” value is -21.1%.

Consider `COC(=O)c1c(NC(=O)c2ccc(Cl)c(Cl)c2)sc2c1CCCC2`, for which the “activity change, negative = cytotoxicity” value was 17.4%.

Take `O=C(NCCN1CCOCC1)c1ccc2c(c1)N(Cc1cccc(Cl)c1)C(=O)c1ccccc1S2(=O)=O`: the “activity change, negative = cytotoxicity” value is 29.9%.

As to `CC(=O)NC1=NN(C(C)=O)C(C)(CCS(=O)(=O)c2ccc(Cl)c(Cl)c2)S1` (stereo not drawn), the “activity change, negative = cytotoxicity” value was -0.186%.

Consider `O=[N+]([O-])c1ccc2[nH]c3c(c2c1)CCCC3O` (stereo not drawn), for which the Potency is 20.6 µM (active).

Consider `CCc1ccccc1N1CN(Cc2ccco2)CNC1=S`, for which the “activity change, negative = cytotoxicity” value was -5.41%.

In the case of `COc1ccc2c(c1)CCCO[C@]21O[C@H](CCO)C[C@H](O)[C@H]1O`, the “activity change, negative = cytotoxicity” value was -6.9%.
